# Laboratory results as given in PMC4336329 (PLoS ONE, 2015).
# Out of some 310,000 compounds screened, about 14,000 (4.5%) showed an effect of 50% or more. Effects have a minus sign here. The sample holds strong results, similar compounds and a random draw of the others, so the mix is not that of the screen.
# Biological target: human ether-à-go-go-related gene (hERG) potassium channel (human, UniProt Q12809)
# Assay: primary screen, population patch clamp on CHO cells stably expressing hERG; higher = less effect of the substance
# 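Further: peak tail current of the secondary pulse compared with the same well before compound.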
# Sequence of human ether-à-go-go-related gene (hERG) potassium channel (Q12809 whole entry, looked up): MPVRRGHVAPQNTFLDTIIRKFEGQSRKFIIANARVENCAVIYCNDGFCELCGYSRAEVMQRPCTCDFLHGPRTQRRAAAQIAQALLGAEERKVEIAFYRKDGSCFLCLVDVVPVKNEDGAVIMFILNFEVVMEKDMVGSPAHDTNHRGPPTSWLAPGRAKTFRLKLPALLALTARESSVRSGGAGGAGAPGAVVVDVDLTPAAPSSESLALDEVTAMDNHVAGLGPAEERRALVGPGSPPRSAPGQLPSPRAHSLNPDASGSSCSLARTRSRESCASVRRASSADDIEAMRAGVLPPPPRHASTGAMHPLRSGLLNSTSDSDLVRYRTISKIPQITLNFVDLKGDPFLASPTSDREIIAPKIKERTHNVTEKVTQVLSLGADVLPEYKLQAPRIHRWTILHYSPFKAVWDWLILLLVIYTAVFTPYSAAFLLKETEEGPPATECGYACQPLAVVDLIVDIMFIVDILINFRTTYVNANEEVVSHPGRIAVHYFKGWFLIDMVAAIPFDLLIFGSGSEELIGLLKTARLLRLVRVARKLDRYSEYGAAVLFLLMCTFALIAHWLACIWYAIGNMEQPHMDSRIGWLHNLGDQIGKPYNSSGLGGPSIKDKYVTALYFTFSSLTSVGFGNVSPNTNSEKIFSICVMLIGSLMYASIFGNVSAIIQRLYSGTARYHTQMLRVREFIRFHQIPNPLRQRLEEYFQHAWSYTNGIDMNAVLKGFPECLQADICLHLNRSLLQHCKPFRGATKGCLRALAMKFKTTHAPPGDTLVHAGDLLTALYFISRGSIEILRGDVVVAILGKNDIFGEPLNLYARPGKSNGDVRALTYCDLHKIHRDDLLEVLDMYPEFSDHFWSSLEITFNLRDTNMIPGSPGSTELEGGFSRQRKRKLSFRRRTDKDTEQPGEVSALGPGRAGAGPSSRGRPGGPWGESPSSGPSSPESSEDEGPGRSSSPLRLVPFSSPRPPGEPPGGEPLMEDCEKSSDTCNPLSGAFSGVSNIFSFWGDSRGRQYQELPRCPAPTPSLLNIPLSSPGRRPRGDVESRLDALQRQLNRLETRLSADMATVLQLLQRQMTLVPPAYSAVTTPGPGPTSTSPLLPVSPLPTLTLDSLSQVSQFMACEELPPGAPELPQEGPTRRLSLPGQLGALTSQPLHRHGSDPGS
row,Compound,"hERG current change (%, negative = inhibition) at 10uM"
1,Cn1cc(CCNCc2cn[nH]c2-c2ccc(-c3ccccc3)cc2)cn1,-64.8%
2,COCc1ccc(C(=O)N2CCCC(N(C)Cc3ccccc3)C2)s1 (stereo not shown),-8.86%
3,C=CCn1c(O)c(C(CC)=NCc2cc(OC)cc(OC)c2)c(=O)[nH]c1=O,-59%
4,COc1ccc(C(=O)NC(C)C2CC3CCC2C3)cc1 (stereo not shown),2.42%
5,N#Cc1cnc(Nc2ccc(F)cc2)nc1N,-2.18%
6,Cc1ccc2sc(N(CCCN(C)C)C(=O)c3nc4ccccc4s3)nc2c1C.Cl,3.59%
7,N#Cc1ccsc1NC(=O)COc1ccc(-c2nnco2)cc1,1.95%
8,O=C(CCN1C(=O)c2ccccc2C1=O)Nc1ccc(F)cc1,-6%
9,O=C(O)CSc1nc(SCc2ccccc2Cl)nc2c1CCCC2,15.4%
10,Cc1ccccc1NC(=O)Cc1nnc(N)s1,11.3%
11,Nn1c(COc2ccc(Cl)cc2)nc2ccccc2c1=O,-34.8%
12,CCOC(=O)N1CCN(C(=O)c2cc3cc(Br)ccc3oc2=O)CC1,-17.7%
13,COc1ccc([C@H]2CC(=O)C=C(c3ccc(CO)cc3)C2)cc1,-4.98%
14,Brc1ccc2nc(N3CCCC3)sc2c1,13%
15,CN(C(=O)COC(=O)c1ccc(-c2ccc(O)cc2)cc1)C1CCS(=O)(=O)C1 (stereo not shown),10.8%
16,O=Cc1c(Cl)cccc1Cl,13.9%
17,Cc1ccc(S(=O)(=O)Nc2cccc(C(=O)NCC(C)(C)N3CCOCC3)c2)cc1F,-50.3%
18,CC(C)CNC(=O)COc1ncnc2sccc12,-37.4%
19,Cc1cc(NCc2ccccn2)ccc1Br,-16.5%
20,Nc1nc(CN2CCCCCC2)nc(Nc2ccc(F)cc2)n1,-70.8%
21,O=C(c1ccco1)N1CCN(C(=O)c2ccc(COc3ccc4c(c3)CCC4)o2)CC1,-69%
22,CC(=O)c1ccc(OCC(=O)NCc2ccc(F)cc2)cc1,-11.5%
23,O=C(O)C/C(=C\c1ccc(Cl)cc1)c1nc2ccccc2o1,6.78%

row,Compound,"hERG current change (%, negative = inhibition) at 10uM"
1,COc1ccc2nc(C)cc(N3CCC(C(N)=O)CC3)c2c1,-33.7%
2,COc1cccc(C(=O)OCCN2C(=O)c3ccccc3C2=O)c1OC,4.5%
3,CC(C)Cn1c(N2CCN(C(=O)c3cccs3)CC2)nc2ccccc21,-73.6%
4,Cc1cccc(N2CCN(S(=O)(=O)c3c(C)[nH]c(C)c3C(=O)N3CCCC3)CC2C)c1 (stereo not shown),-19.2%
5,CC1(C)C(=O)Nc2ccccc2N1C(=O)COc1ncnc2c(Cl)cc(Cl)cc12,-9.51%
6,CCN(CC)S(=O)(=O)c1ccc(N2CCCC2)c(NC(=O)CC(C)(C)C)c1,-2.34%
7,O=C(C1CCCO1)N1CCN(C(=S)NC2CC2)CC1 (stereo not shown),23%
8,Cc1ccc(Cn2c(C)cc3c(c2=O)C(c2cccs2)C(C#N)=C(N)O3)cc1 (stereo not shown),15.8%
9,COc1cccc(C(=O)Cn2c(Br)nc3c2c(=O)n(C)c(=O)n3C)c1,-13.1%
10,CCN(CC)c1ccc(C2C(C(=O)OCCOC)=C(C)NC3=C2C(=O)CCC3)cc1 (stereo not shown),-5.24%
11,C=CCn1cc(C(=O)NCCOC)c(=O)c2cc(S(=O)(=O)N3CCCCCC3)ccc21,-65.8%
12,COc1ccc(OC)c(N2Cc3ccccc3C2)c1,12%
13,Cc1ccc2ncnc(Oc3ncccc3NC(=O)C(C)(C)C)c2c1,13.8%
14,CCCCNC(=O)COC(=O)c1ccc(F)cc1Cl,-10.8%
15,Cc1ccc(/C=N/NC(=O)CSc2nnc(-c3ccc(Cl)cc3)n2-c2ccccc2)o1,-39.5%
16,N=c1c(C(=O)NCc2ccco2)cc2c(=O)n3ccccc3nc2n1Cc1ccc(Cl)cc1,-77.1%
17,O=c1c(Cl)c(N2CCOCC2)cnn1-c1ncc(C(F)(F)F)cc1Cl,5.44%
18,CCO[C@@H]1OC(C(=O)N2CCN(Cc3ccccc3)CC2)=C[C@H](c2cn(C(C)=O)c3ccccc23)[C@H]1CCCO,-37.9%
19,OC1(c2ccc(F)cc2)CCN(Cc2cccnc2)CC1,4.22%
20,O=C(Cn1nc(-c2nn(CC(=O)c3ccccc3)c3[n+]2CCCCC3)[n+]2c1CCCCC2)c1ccccc1.[Br-],12.8%
21,CCc1ccc(-c2ccc(SCc3ccccn3)nn2)cc1,3.91%
22,Cc1cccc(OCC(O)CN2CCN(c3ccccn3)CC2)c1C.Cl (stereo not shown),-45.5%
23,COC(=O)c1cc2ccsc2n1Cc1nc(-c2ccc(Cl)cc2)oc1C,7.33%
